Values joined by “and” are separate entries in the source; they are usually repeats but may differ in a detail not shown here. Equal entries are not always repeated. Compounds without any hit were thinned out: in the full panel of roughly 79,000, 15% have a hit. More than one record can exist for a structure, and the calls need not agree. Active and inactive are the calls of the source. No stated cut-off is given here; in the data, active means growth inhibition above about 70%; inactive means the rest.
Experiments:
[1] = NCI Yeast Anticancer Drug Screen. Data for the rad50 strain (AID 155);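 further: 0% = growth of vehicle-only cultures of the same strain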; conditions: S. cerevisiae rad50 strain growth inhibition; at 50.0 µM; stronger effect = higher value
Method in brief: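 Genetically altered yeast (DNA repair pathway); compound treatment; growth inhibition vs vehicle ctrl.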

[2] = NCI Yeast Anticancer Drug Screen. Data for the mec2-1 strain (AID 157); conditions: S. cerevisiae mec2-1 strain, at 50.0 µM, stronger effect = higher value
Method in brief: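 Vehicle-treated cultures served as reference for growth inhibition of compound-exposed mec2-1 yeast.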

[3] = NCI Yeast Anticancer Drug Screen. Data for the sgs1 mgt1 strain (AID 161);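 further: 0% = growth of cultures given vehicle only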; conditions: S. cerevisiae sgs1 mgt1 strain, at 50.0 µM, stronger effect = higher value
Method in brief: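 Inhibition of yeast growth, normalised to vehicle-treated controls, is reported for a strain bearing genetic alterations in DNA damage repair.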

[4] = NCI Yeast Anticancer Drug Screen. Data for the cln2 rad14 strain (AID 165);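 further: 0% = growth equal to vehicle treated cultures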; conditions: S. cerevisiae cln2 rad14 strain, at 50.0 µM, stronger effect = higher value
Method in brief: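 Each compound was tested on cln2 rad14 yeast. Inhibition of growth was calculated against vehicle-exposed controls.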

[5] = NCI Yeast Anticancer Drug Screen. Data for the bub3 strain (AID 167); conditions: S. cerevisiae bub3 mutant strain, at 50.0 µM, stronger effect = higher value
Method in brief: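 Yeast carrying a defined mutation is treated with each compound, and growth is compared with that of vehicle-exposed cells to give inhibition.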

[6] = NCI Yeast Anticancer Drug Screen. Data for the mlh1 rad18 strain (AID 175); conditions: S. cerevisiae mlh1 rad18 strain growth inhibition; at 50.0 µM; stronger effect = higher value
Method in brief: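 Vehicle-treated cultures served as the reference for growth inhibition in a yeast strain carrying DNA damage repair alterations exposed to each compound.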

Measured: growth inhibition

CC(=O)OC1(C#N)CC2OC1C1NC21 (stereo not given)
inactive: [1] 5.7% | [2] -8.8% | [3] 18.4% | [4] 8.8% | [5] -14.7% | [6] -13%

CCCCCCCCCCCCCCC(=O)[O][Hg][c]1ccccc1
active: [1] 99.2% | [2] 98.9% | [3] 99.5% | [4] 99% | [5] 99.2% | [6] 99.1%

CC(C)=CC1C(C(=O)OCc2ccc(Cl)c(Cl)c2)C1(C)C (stereo not given)
inactive: [1] 4.25% | [2] -2.5% | [3] 8.9% | [4] 16.9% | [5] 8.9% | [6] 5.25%

CCCC1CC=CCC12C(=O)NC(=O)NC2=O (stereo not given)
inactive: [1] -4.7% | [2] 1.45% | [3] 12.7% | [4] -6.5% | [5] 0.5% | [6] 12.9%

CC[n+]1c(C)n(-c2ccccc2)c(=O)c2ccccc21
inactive: [1] -0.3% | [2] -6.85% | [3] 4.75% | [4] 18.2% | [5] -10.9% | [6] 6.25%

NC(Cc1ccc(Cl)cc1)P(=O)(O)O (stereo not given)
inactive: [1] 7.7% | [2] -4.35% | [3] -6.75% | [4] -53.9% | [5] -12.1% | [6] -16.1%

O=C(Nc1ccc(N(CCCl)CCCl)cc1)Oc1ccc(C(=O)O)cc1
inactive: [1] 6.75% | [2] 6% | [3] 10.1% | [4] 9.3% | [5] 15.2% | [6] 20.5%

CCOP(=O)(OCC)/C(C#N)=C/c1ccoc1
inactive: [1] -36% | [2] -5.8% | [3] -58.2% | [4] -15.2% | [5] -29.9% | [6] -51%

C1CC2OC2CC1C1CO1 (stereo not given)
inactive: [1] -0.4% | [2] -3% | [3] 4.7% | [4] -8.4% | [5] -17.1% | [6] -17.9%

CC(=O)Nc1ccc(C(=O)O)cc1 (tested in a mixture with another compound)
inactive: [1] -25.9% | [2] -43.6% | [3] -17.4% | [4] 3.65% | [5] -46.2% | [6] -7.75%

CCOP(=O)(NCCc1ccccc1)OCC
inactive: [1] -36.6% | [2] -37.4% | [3] -7.3% | [4] -3.9% | [5] -33% | [6] -12.4%

O=P(O)(O)c1ccccc1.[Zn+2]
inactive: [1] 13.9% | [2] 16.4% | [3] -0.45% | [4] -14% | [5] 18.1% | [6] 24.2%

CCCCCCCCCCCCCCCCCC(=O)NC(CC(=O)OCCCCCC)c1ccc(N(CCCl)CCCl)cc1 (stereo not given)
inactive: [1] -2.6% | [2] 10.8% | [3] 12.8% | [4] -6.5% | [5] -3.9% | [6] 22.6%

N#CCCCBr
inactive: [1] -2.7% | [2] -15.8% | [3] 7.2% | [4] -13.8% | [5] -2% | [6] 11.8%

c1ccc2c(c1)oc1ccccc12
inactive: [1] 2.05% | [2] 11.3% | [3] 7.2% | [4] -64.5% | [5] 4% | [6] -4.1%

CC[C@@]1(O)C(=O)OCc2c1cc1n(c2=O)Cc2c-1nc1ccccc1c2Cl
inactive: [3] 63.8% | [5] -6.7% | [6] 46.3%
active: [1] 94.9% | [2] 92% | [4] 81.8%

C/C=C/C1(CCCC)C(=O)NC(=O)NC1=O
inactive: [1] 9.8% | [2] 3.35% | [3] 4.15% | [4] 8.75% | [5] -2.6% | [6] -20.8%

CCC[As](=O)(O)CC(C)C
inactive: [1] 3.2% | [2] -2.8% | [3] -4.9% | [4] 13.2% | [5] -0.4% | [6] -3.75%

CN(C)P1P(N(C)C)P(N(C)C)P1N(C)C (stereo not given)
inactive: [1] -25.4% | [2] 9.75% | [3] 2.2% | [4] -58.7% | [5] -7.5% | [6] -1.2%

CC(=O)[CH-]C(C)=O.CC(=O)[CH-]C(C)=O.CC(=O)[CH-]C(C)=O.[Ga+3]
inactive: [1] 28.6% | [2] 13.9% | [3] 15.3% | [4] 42.6% | [5] 31.1% | [6] 18.6%

COc1cc([C@@H]2c3cc4c(c(O)c3C[C@H]3COC(=O)[C@@H]32)OCO4)cc(OC)c1O
inactive: [1] 17.8% | [2] -13.9% | [3] 14.2% | [4] 9.4% | [5] 7.2% | [6] -14.7%

CC1CN1P1(N2CC2C)=NP(N2CC2C)(N2CC2C)=NP(N2CC2C)(N2CC2C)=N1 (stereo not given)
inactive: [1] -2.45% | [2] 1.3% | [3] 2.75% | [4] 15.7% | [5] -2.2% | [6] 5.5%

CN(Cc1ccccc1)C1=NCCN1
inactive: [1] -1.85% | [2] 7.1% | [3] -2.95% | [4] -47.8% | [5] 15.1% | [6] 9.95%

CC12CCC3C(CCC4=CC(=O)CCC43C=O)C1CCC2Oc1ccccc1 (stereo not given)
inactive: [1] 20.7% | [2] -9.7% | [3] 25% | [4] 23.6% | [5] 12.4% | [6] 25.6%

CO[C@H]1C[C@H](O[C@H]2CC[C@]3(C=O)[C@H]4CC[C@]5(C)[C@@H](C6=CC(=O)OC6)CC[C@]5(O)[C@@H]4CC[C@]3(O)C2)O[C@H](C)[C@H]1O[C@@H]1O[C@H](CO)[C@@H](O)[C@H](O)[C@H]1O
inactive: [1] 18.4% | [2] -11.1% | [3] 6.2% | [4] 12.2% | [5] 6.9% | [6] 32.3%

O.O.O=Cc1ccccc1O.O=Cc1ccccc1O.[Co]
active: [1] 98.2% | [2] 92.2% | [3] 97.8% | [4] 79.1% | [5] 92.5% | [6] 98.3%

CC(C)(C)c1ccc(O)cc1
inactive: [1] -21.1% | [2] -29.8% | [3] -18.8% | [4] -9.5% | [5] -1.45% | [6] 8.85%

COc1ccc(C(=O)O)cc1OC
inactive: [1] -0.25% | [2] 9.45% | [3] -18.8% | [4] 7.4% | [5] -9.5% | [6] 5%

CCN(CC)C(=O)N1CC2CCC(C1)N2C
inactive: [1] -4.6% | [2] 3.55% | [3] -6.9% | [4] -5.45% | [5] -9.95% | [6] -10.2%

[Cl][Sn]([Cl])([c]1ccccc1)[c]1ccccc1
48.4% (inactive) and 95.8% (active): [5]
51% (inactive) and 97.2% (active): [6]
0.95% (inactive) and 97.1% (active): [1]
29.9% (inactive) and 96.2% (active): [2]
41.5% (inactive) and 95.1% (active): [3]
-35.4% (inactive) and 95.2% (active): [4]

COC(=O)C1C(O)C(C)C(O)C(C)/C=C\C=C(C)C(=O)Nc2c(C)c(OC(C)=O)c3c(c2O)C(=O)C(C)=C2OCOC(=C23)C(C)=CC(C)(O)C(O)C(C)C1O (stereo not given)
inactive: [1] 11.9% and -16.8% and 23.8% | [2] -15.7% and -27.9% and -5.4% | [3] 12.1% and -26.9% and 3.05% | [4] -10.2% and -5.2% and 9.2% | [5] 26.9% and -13.5% and 10% | [6] 16.6% and -24.6% and 19.4%

CCCCOP(=O)(OCCCC)Oc1cccc([N+](=O)[O-])c1
inactive: [1] 6.6% | [2] 46.1% | [3] 18.9% | [4] 28.2% | [5] 42.3% | [6] 14.5%

CC(Br)C(=O)NC(C)C(=O)O (stereo not given)
inactive: [1] -19.6% and -15.2% | [2] -16.6% and -19.9% | [3] -12.4% | [4] 5.75% | [5] -17.6% | [6] -28.6% and -21.2%

NC(P(=O)(O)O)P(=O)(O)O
inactive: [1] 4.15% | [2] -1.2% | [3] 16.7% | [4] 15.3% | [5] 18.4% | [6] 7.1%

Nc1nc(N)[nH]c(=O)n1
inactive: [1] -20.1% | [2] -12.5% | [3] -39% | [4] -29.4% | [5] -36.4% | [6] -40%

C[N+](C)(C)CC(=O)O
inactive: [1] -4.3% and -7.25% | [2] -10.6% and 10.3% | [3] -20.4% and -6% | [4] 10.8% and -11.2% | [5] -29.2% and 3.4% | [6] -2.65% and -7%

CCCOC(=O)c1cncn1C(C)c1ccccc1 (stereo not given)
inactive: [1] 4.4% | [2] 18.7% | [3] 37.5% | [4] 10.7% | [5] 35.6% | [6] 31.4%

Nc1ccc([As](O)O)c(C(=O)O)c1
inactive: [1] -15.1% | [2] -24.1% | [3] -27.9% | [4] -2.35% | [5] -26.3% | [6] -35.6%

CS(=O)(=O)CCC(N)P(=O)(O)O (stereo not given)
inactive: [1] -45.9% | [2] -47.9% | [3] -48.5% | [4] -9.4% | [5] -21.8% | [6] -30.8%

CNC(Cc1ccccc1)c1cccc(O)c1 (stereo not given)
inactive: [1] 4.5% | [2] -6.2% | [3] -1.3% | [4] -24.9% | [5] 0.4% | [6] -5.15%

CCCCOS(C)(=O)=O
inactive: [1] 19.6% | [2] -13.8% | [3] 22.4% | [4] 5.8% | [5] 21.4% | [6] 29.4%

O=C1NCCCCC1Cl (stereo not given)
inactive: [1] -12.4% | [2] -1.1% | [3] -4% | [4] -21% | [5] 8.8% | [6] 14.5%

O=C(COc1ccc(Cl)c(Cl)c1)Nc1ccc[n+](Cc2ccc(S(=O)(=O)F)cc2Cl)c1
inactive: [1] 52.5% | [2] 27.9% | [3] 17.6% | [4] 58.2% | [5] 4% | [6] 8.5%

[CH3][Sn]1([CH3])[c]2ccccc2Oc2cccc[c]21
inactive: [1] -11.9% | [2] 1.65% | [3] 4.7% | [4] -1.2% | [5] 33.5% | [6] -17.6%

O=C(NCP(=O)(O)O)c1cccnc1
inactive: [1] -10.7% and -6.8% | [2] -29.5% and -10.8% | [3] -4.9% and 6.8% | [4] -37.6% and -25.1% | [5] -32.8% and -6.75% | [6] 2.85% and -10.2%

Reference: PubChem BioAssay (NCI)
